Only some compounds are listed: those with a hit (about 2.5% of all), similar ones and a draw of the others.
Cruzain inh Det – blocks cruzain activity in presence of Triton detergent | P25779 | purified cruzain, Z-FR-AMC fluorescence, 0.01% Triton | Potency, µM, hits mostly inhibitors | hit rate 0.43% among 200,000 | AID 1478; also: nearly all actives have a fitted effect of over 40% in size
Target sequence (P25779 123-467 limits assumed): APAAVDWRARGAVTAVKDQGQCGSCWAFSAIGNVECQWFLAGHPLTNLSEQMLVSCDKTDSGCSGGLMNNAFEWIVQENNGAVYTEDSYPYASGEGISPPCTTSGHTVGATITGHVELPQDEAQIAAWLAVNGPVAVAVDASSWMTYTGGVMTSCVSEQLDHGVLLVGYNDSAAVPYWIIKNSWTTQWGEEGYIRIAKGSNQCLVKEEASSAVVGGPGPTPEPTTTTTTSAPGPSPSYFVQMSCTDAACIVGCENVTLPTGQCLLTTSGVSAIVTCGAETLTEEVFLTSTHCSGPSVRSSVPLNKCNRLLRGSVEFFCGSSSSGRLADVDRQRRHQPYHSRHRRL
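Compounds were screened in titration against cruzain (1.5 nM) with 0.01% Triton X-100 to counter colloidal aggregation. Activity was the AMC fluorescence increase over 60 s after adding 2 uM Z-FR-AMC at pH 5.5.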
Cruzain noTriton – inhibitors of Trypanosoma cruzi cruzain without detergent; P25779; purified cruzain, Z-FR-AMC fluorescence, no detergent; Potency, µM, hits mostly inhibitors; hit rate 2.3% among 200,000; also: nearly all actives have a fitted effect of over 40% in size
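Detergent-free condition (0.00005% Triton X-100) in acetate buffer pH 5.5 with DTT. 1.5 nM enzyme and compound were pre-mixed 15 min, then 2 uM Z-FR-AMC substrate added; reaction progress from fluorescence change between first and third reads (60 s).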
Numbers stand for hits; n = inactive; u = inconclusive. Calls follow the shape of the dose curve; as a rule, active = well fitted curve in the direction sought with a large enough effect; inconclusive = small, poorly fitted or top-dose-only effect, or another doubt; inactive = no such curve, though single readings can be large; an effect the other way counts as inactive or inconclusive.

SMILES	Cruzain inh Det	Cruzain noTriton
COc1ccccc1OCCN1CSC(=S)N(C)C1	u	20µM
CCOC(=O)C1=C(N)n2c(s/c(=C\c3ccco3)c2=O)=C(C(=O)OCC)C1c1ccco1 (configuration not stated)	n	7.9µM
Cc1cccc(-c2nc3c(cnn3-c3ccccc3)c(=O)n2-c2ccc(Cl)cc2)c1	n	u
COc1ccc(Br)cc1/C=N/NC(=O)CNC(=O)/C=C/c1ccccc1	n	u
CCOC(=O)c1cc2c(=O)n3ccccc3nc2n(CC2CCCO2)c1=NC(C)=O (configuration not stated)	32µM	10µM
CC(=O)OCN(C#N)c1nc(N(C)C)nc(N(C)C)n1	n	n
COC(=O)[C@@]1(Cc2ccc(OC)cc2)[C@H]2c3cc(C(=O)N4CCCC4)n(CCc4c[nH]c5ccc(OC)cc45)c3C[C@H]2CN1C(=O)c1ccccc1	n	u
CCC(=O)N1c2ccccc2CC1C(=O)NCCc1ccc(SC)cc1 (configuration not stated)	n	n
O=C(CSc1nc(O)cc(=O)n1-c1ccccc1)Nc1ccc2c3c(cccc13)CC2	25µM	u
O=C(Nc1ccc2c(c1)OCO2)C1Cc2ccccc2CN1S(=O)(=O)c1cccs1 (configuration not stated)	n	25µM
O=C(COc1cc(O)c2c(=O)cc(-c3ccccc3)oc2c1)c1ccc(F)cc1	n	13µM
CC(C)(C)OC(=O)N1CCC(c2c(C(=O)NCCN3CCOCC3)cnn2-c2ccc(F)cc2)CC1	n	n
CC1CCCCN1c1c(S(=O)(=O)c2ccc(Cl)cc2)cnc2ccccc12 (configuration not stated)	n	n
Cc1cc(C)c(NC(=O)Cn2c(=O)n(CC3CCCO3)c(=O)c3ccccc32)c(C)c1 (configuration not stated)	n	n
COc1ccc2[nH]cc(CCNc3ccnc(-c4ccc(N(C)C)cc4)n3)c2c1	n	u
COc1ccc(/C=c2/sc3nc(-c4ccccc4)c(-c4ccccc4)n3c2=O)cc1	n	6.31µM
Cc1cc(-c2nnc3sc(-c4ccc(Cl)cc4Cl)nn23)n[nH]1	n	n
Cc1ccccc1CCNC(=O)c1ccc2c(c1)c(C)c(C)n2Cc1ccccc1	n	20µM
CC(C)c1ccc(S(=O)(=O)/N=C2/C=C(Sc3ncn[nH]3)C(=O)c3ccccc32)cc1	n	13µM
CC(C)C[C@H](N)c1nnc(SCc2ccc(Cl)cc2Cl)o1	n	n
CC1(C)C2([N+](=O)[O-])CN3CC1([N+](=O)[O-])CN(C2)C3c1ccccc1 (configuration not stated)	n	20µM
O=C(Nc1ccc(Cl)cc1)C1CCN(c2nc3ccccc3n3cccc23)CC1	n	n
CCOc1ccc(C2=C(C=C(C#N)C#N)C(c3ccccc3)c3ccccc3O2)cc1 (configuration not stated)	n	10µM
Cc1ccc(CNS(=O)(=O)c2c(C)nc3sc(C)cn3c2=O)cc1	n	n
c1coc(-c2nc(-c3ccco3)c(-c3ccco3)nc2-c2ccco2)c1	7.9µM	u
SMILES	Cruzain inh Det	Cruzain noTriton
Cc1cc(C)c(NC(=O)C(C)n2nnc3sc(-c4ccccc4)cc3c2=O)c(C)c1 (configuration not stated)	n	u
CCN(CC)c1ccc(/C=C(/C#N)c2nc3ccc(C)cc3[nH]2)c(OC(C)C)c1	n	25.1µM
CCCCCCNc1nc2c(c(=O)n(C)c(=O)n2C)n1Cc1cccc(C)c1	n	n
N#C/C(=C/c1ccc(Oc2ccc([N+](=O)[O-])cn2)cc1)C(=O)N1CCOCC1	n	u
CCC(C)(C)C1CCc2c(sc(N)c2C(N)=O)C1 (configuration not stated)	n	u
O=S1(=O)c2ccccc2N(Cc2ccc(Cl)cc2)c2ccccc21	n	n
COCCn1c(=O)c(-c2cccc(C#N)c2)nc2cnc(Oc3ccc(OC)cc3)nc21	n	n
COc1ccc(N=C2C(=Nc3ccc(OC)cc3)N(c3ccc(OC)cc3)C(=S)N2c2ccccc2)cc1	n	u
CCOc1ccc(-c2nn(CC(=O)NC3CCCC3)c3c2cnc2ccc(F)cc23)cc1	n	u
CCC1CCc2nc3sc(C(=O)Nc4ccc(F)cc4F)c(N)c3cc2C1 (configuration not stated)	n	n
Cc1ccccc1OCC(=O)N/N=C/c1cccc(Oc2ccc([N+](=O)[O-])cc2[N+](=O)[O-])c1	n	u
Cc1ccc(NC(=O)NCc2ccc3c(c2)CCN3C(=O)c2ccccc2)c(Cl)c1	n	n
Cc1cccc(CC2C(=O)Nc3ccccc32)c1 (configuration not stated)	n	n
CCn1c(SCC(=O)c2ccccc2)nnc1-c1cccc(Cl)c1	n	n
CCN(CC)c1ccc(C2C(C(N)=O)=C(C)Nc3ncnn32)cc1 (configuration not stated)	n	n
O=C(N/N=C/c1cccc(OC2CSC2)c1)c1ccccc1O	n	10µM
CCCOc1ccc(-c2nn(-c3ccccc3)cc2/C=C2\SC(N)=NC2=O)cc1	n	u
Nc1nnnn1/N=C/c1ccccc1OCc1ccc(Cl)cc1Cl	14.1µM	15.8µM
O=C1NC(=S)S/C1=C\c1ccc(SCc2ccco2)o1	15.8µM	u
CCOc1ccc(CNC(=O)C2CCN(C3=NS(=O)(=O)C(c4ccc(C)cc4)=C3CC)CC2)cc1	n	n
Cc1nn(C(=O)c2ccccc2)c(C)c1S(=O)(=O)N1CCCCCC1	n	n

From PubChem BioAssay
